{"source": "ChEMBL document CHEMBL3433997", "about": "“St. Jude Leishmania screening dataset” (2016)", "data": [{"molecular_target": "Solute carrier family 2, facilitated glucose transporter member 1 (Homo sapiens) (UniProt P11166)", "sequence (P11166 whole entry)": "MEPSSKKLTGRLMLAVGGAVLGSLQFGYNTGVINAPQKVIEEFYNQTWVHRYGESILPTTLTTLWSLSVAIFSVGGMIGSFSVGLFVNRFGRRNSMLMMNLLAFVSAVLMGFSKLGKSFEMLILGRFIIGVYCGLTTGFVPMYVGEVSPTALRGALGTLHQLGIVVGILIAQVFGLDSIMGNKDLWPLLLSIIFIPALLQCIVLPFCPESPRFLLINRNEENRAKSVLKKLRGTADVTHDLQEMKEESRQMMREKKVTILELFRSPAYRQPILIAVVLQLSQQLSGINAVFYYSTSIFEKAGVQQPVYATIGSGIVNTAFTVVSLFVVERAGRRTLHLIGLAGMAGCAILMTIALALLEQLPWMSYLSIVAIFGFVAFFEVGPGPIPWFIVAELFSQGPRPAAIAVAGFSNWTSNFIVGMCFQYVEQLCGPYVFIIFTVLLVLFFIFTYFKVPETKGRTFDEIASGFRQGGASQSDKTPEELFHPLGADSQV", "test": "ST_JUDE_LEISH: Cytotoxicity at 2uM final concentration against transgenic Leishmania Mexicana promastigotes LmGLUT1 that are glucose transport deficient and complemented with the human glucose transporter GLUT1. Activity is measured by DNA content using SYBR green in vitro", "type": "functional", "units": {"inhibition": "%"}, "values": [{"smiles": "Cc1cccc2nc(-c3ccc(-c4cccc(CNCc5ccccc5)c4)cc3)[nH]c12", "inhibition": 16.8}, {"smiles": "O=C(Nc1ccc([N+](=O)[O-])cc1O)Nc1ccccc1Oc1ccccc1", "inhibition": -1.52}, {"smiles": "CN(C)Cc1c(O)ccc2oc(Cc3ccccc3)cc12", "inhibition": -1.64}, {"smiles": "CC[C@H](NC(=O)c1c(CC2CCN(CC(C)=O)CC2)c(-c2ccccc2)nc2ccccc12)c1ccccc1", "inhibition": 2.8}, {"smiles": "CCN1CCC(N(Cc2ccc(-c3ccc(C(F)(F)F)cc3)cc2)C(=O)Cn2c(CCc3cccc(F)c3F)cc(=O)c3ccccc32)C1", "note": "(stereo not drawn)", "inhibition": 0.08}, {"smiles": "Nc1nccc2ccc(-c3cccc(OCc4ccccc4)c3)cc12", "inhibition": 1.85}, {"smiles": "CCOc1ccc(C(C)NC(=O)C2COc3ccccc3O2)cc1OCC", "note": "(stereo not drawn)", "inhibition": 2.23}, {"smiles": "COc1ccc(CCNc2nc(NCc3ccccc3)c3cc(OC)c(OC)cc3n2)cc1OC", "inhibition": 5.66}, {"smiles": "CCc1c(C(=O)NC2CCC(N3CCC(c4ccccc4C)CC3)CC2)[nH]c2ccc(Br)cc12", "note": "(stereo not drawn)", "inhibition": 5.69}, {"smiles": "Cc1c(CNCCCNc2nc3ccccc3[nH]2)[nH]c2cc(Cl)cc(Cl)c12", "inhibition": 25.5}, {"smiles": "CC(C)c1ccc(NC(=O)c2ccc(C(=O)NC3CCN(CC4CCCCC4)C3)cc2)cc1", "note": "(stereo not drawn)", "inhibition": 3.72}, {"smiles": "C=CCN1C(=O)C(=Cc2cc(Br)ccc2O)SC1=Nc1ccccc1", "inhibition": 8.65}, {"smiles": "Clc1cccc(C=NN=c2cc[nH]c3ccccc23)c1", "inhibition": 1.39}, {"smiles": "Cc1nc(NCc2ccccc2)cc(NCC(O)c2ccc(O)cc2)n1", "note": "(stereo not drawn)", "inhibition": 8.37}, {"smiles": "Fc1cccc(COc2ccc(Nc3ncnc4cc(/C=C/[C@@H]5CCCN5)sc34)cc2Cl)c1", "inhibition": 5.81}, {"smiles": "Cc1c(Br)cc2nc(-c3ccc(C(=O)NC4CCN(Cc5ccccc5)CC4)cc3)[nH]c2c1C", "inhibition": 1.63}, {"smiles": "CC[C@H](C)CNC(=O)c1ccnc(-c2ccc(CNC3Cc4ccccc4C3)cc2)c1", "inhibition": 0.15}, {"smiles": "Nc1ncnc2c1ncn2C(CO)Cc1ccc(O)cc1", "note": "(stereo not drawn)", "inhibition": 9.32}, {"smiles": "Cc1nc2sccn2c1C(=O)NCCc1ccccc1Cl", "inhibition": 0.29}, {"smiles": "O=c1cc(NCCCNCc2ccc(C(F)(F)F)cc2F)[nH]c2ccccc12", "inhibition": 2.19}, {"smiles": "Cc1ccc(C)c2sc(N3CCN(C(=O)c4ccc([N+](=O)[O-])o4)CC3)nc12", "inhibition": 28.7}, {"smiles": "COc1cc(Nc2nccc(N3CCC(NS(=O)(=O)c4ccc(NC(C)=O)cc4)CC3)n2)cc(OC)c1OC", "inhibition": -1.13}, {"smiles": "O=C(Nc1ccc(Oc2ccccc2)cc1)N(Cc1ccc(-c2ccc(CN3CCNCC3)cc2)cc1)C1CCN(Cc2ccccc2)CC1", "inhibition": -1.93}, {"smiles": "Cc1cc2ncn(-c3nccc(NCc4ccc(F)c(C)c4)n3)c2cc1C", "inhibition": 4}, {"smiles": "Cc1cc(C)c2ncc(C(=O)O)c(O)c2c1", "inhibition": 2.75}, {"smiles": "Cc1sc(C)c(CNCCCNc2cc(=O)c3ccccc3[nH]2)c1Br", "inhibition": 2.08}, {"smiles": "Cc1ccc2nc(C)cc(Nc3ccccc3O)c2c1", "inhibition": -0.76}, {"smiles": "COc1ccc(C2C(C(=O)Nc3cc(Cl)c(OC)cc3OC)c3ccccc3C(=O)N2C)cc1", "note": "(stereo not drawn)", "inhibition": 0.28}, {"smiles": "COc1ccc2nccc([C@@H](O)CN3CCC(NC(=O)c4ccc(C5(C(F)(F)F)N=N5)cc4)CC3)c2c1", "inhibition": 14.3}, {"smiles": "Cc1nc(Nc2ccc(F)cc2)nc(N2CCc3ccccc3C2C)c1CO", "note": "(stereo not drawn)", "inhibition": 5.38}, {"smiles": "CCCC(CNCc1ccc(Cl)c(C(F)(F)F)c1)CNc1nc2cnccc2[nH]1", "note": "(stereo not drawn)", "inhibition": 13.5}, {"smiles": "CCCCn1c(=N)c(C(=O)NCc2cccnc2)cc2c(=O)n3cccc(C)c3nc21", "inhibition": 4.38}, {"smiles": "CC1(C)NC(N)=NC(=N)N1OCc1cccc(Cl)c1Cl", "inhibition": 2.02}, {"smiles": "Cc1cc(=NN=CC=Cc2ccccc2)c2cc(F)ccc2[nH]1", "inhibition": 0.37}, {"smiles": "N#Cc1ccc(N[C@@H](CC2CCCCC2)C(=O)NCc2cc(F)c(F)cc2F)c2ccccc12", "inhibition": 13}, {"smiles": "O=C(N[C@H]1CCN(Cc2ccc(OC3CCN(Cc4ccccc4)CC3)cc2)C1)c1ccc(Cl)c(Cl)c1", "inhibition": -0.36}, {"smiles": "NC1=NC(Cc2ccccc2)N(c2ccc(Cl)cc2)C(N)=N1", "note": "(stereo not drawn)", "inhibition": 8.89}, {"smiles": "O=C(NC(=O)c1ccccc1)NC1CCN(c2ccnc3cc(Cl)ccc23)C1", "note": "(stereo not drawn)", "inhibition": -0.37}]}]}
